# JMJD2A Tudor: inhibitors of human JMJD2A Tudor domain. O75164. AlphaScreen JMJD2A-Tudor / H3K4me3 peptide binding. Potency, µM (doses to about 114 µM), for the others: at the top dose activity change, negative = inhibition, usual class: inhibitors. actives 4.4% (n = 390,000). AID 504339; note: % is set by controls: 0 for no effect and ±100 for the full control effect; nearly all actives have a fitted effect of over 50% in size
# HP1b binding inh: blocks HP1-beta chromodomain binding to methylated histone tails; AlphaScreen HP1-beta / biotin-H3K9me3 peptide binding; actives 0.56% (n = 390,000); Potency, µM (doses to about 114 µM), inactives show at the top dose activity change, negative = inhibition, most hits filed as inhibitors; P83916; note: nearly all actives have a fitted effect of over 70% in size
#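 HP1-beta protein (50 nM final) preincubated 30 min at room temperature with biotinylated H3(1-18)K9me3 peptide (50 nM) in PBS pH 7.4, 0.01% Tween-20, then compound added for 30 min. AlphaScreen streptavidin donor/nickel chelate acceptor beads (10 ug/mL final), 30 min dark, luminescence read.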
# BAZ2B block: inhibitors of human BAZ2B bromodomain. Potency, µM (titrated, usually from 114 µM), inactives show at the top dose activity change, negative = inhibition, most hits filed as inhibitors. Q9UIF8. AlphaScreen BAZ2B-H3K14Ac peptide displacement. actives 4.4% (n = 360,000); note: % is set by controls: 0 for no effect and ±100 for the full control effect; nearly all actives have a fitted effect of over 60% in size
#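 AlphaScreen luminescence quantifies BAZ2B engagement of H3K14Ac peptide; the protein and biotinylated peptide are both at 50 nM final, buffer PBS pH 7.4 with 0.01% Tween-20, all steps at room temperature.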
# G9a inh: G9a (human) methyltransferase inhibition | AID 504332 | actives 8.8% (n = 350,000) | Q96KQ7 | G9a H3K9 monomethylation, AlphaScreen, 2 h | Potency, µM (titrated, usually from 102 µM), without a hit: at the top dose activity, negative = inhibition, usual class: inhibitors; note: % is set by controls: 0 for no effect and ±100 for the full control effect; nearly all actives have a fitted effect of over 75% in size
#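 Compounds were preincubated with 20 nM G9a for 15 min, after which biotinylated H3K9 peptide (500 nM) and SAM (20 uM) started a 2 h room-temperature reaction. Monomethylated product was quantified by antibody-based AlphaScreen chemiluminescence.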
# L3MBTL1 block: inhibitors of human L3MBTL1. Q9Y468. AlphaScreen L3MBTL1–H3K9me1 peptide binding. Potency, µM (top dose mostly 57.1 µM), inactives show at the highest dose activity, negative = inhibition, actives largely listed as inhibitors. actives 0.66% (n = 230,000); note: % is set by controls: 0 for no effect and ±100 for the full control effect; nearly all actives have a fitted effect of over 60% in size
#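 AlphaScreen proximity signal between nickel-chelate acceptor and streptavidin donor beads (final 10 ug/mL) reports binding of 50 nM L3MBTL1 to 75 nM biotin-H3 K9me1 peptide; complex incubated with compounds 30 min at room temperature; cefsulodin titration as control.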
# * = called active by the depositor; ? = inconclusive; . = not tested or not shown; [ ] = another dose, or the depositor's remark. A selection: hits, their analogues and other compounds. The true share with any hit is near 11%. Calls come from the whole dose curve; as a rule, active = well fitted inhibition curve with a large enough effect; inconclusive = small, poorly fitted or top-dose-only effect; inactive = no such curve, though single readings can be large or run the other way. Potency is the fitted concentration of half-maximal effect.
SMILES,JMJD2A Tudor,HP1b binding inh,BAZ2B block,G9a inh,L3MBTL1 block
CC(=O)c1ccccc1S(=O)(=O)N1CCN(c2nc(-c3cccs3)nc3ccccc23)CC1,-27.9%,16.1%,.,.,.
O=C(O)c1ccc(Sc2nnc(-c3cccc(Br)c3)o2)c([N+](=O)[O-])c1,-1.6%,10.1%,-37.8%,50.1µM*,.
CCn1cc2nc(SCc3ccccc3Cl)n(Cc3ccc(OC)cc3)c(=O)c2n1,?,-19.1%,-11.0%,-27.6%[59 µM],.
Cc1ccc(N/N=C(\C#N)C(N)=S)cc1C,?,-18.2%,44.7µM*,2.82µM*,3.4%
Cc1nc2ccccc2c(=O)n1/N=C/c1ccc(O)cc1,-7.3%,11.9%,-4.9%,15.0%[59 µM],-0.9%
O=C(O)c1ccc(-c2ccc(/C=C3\NC(=O)N(Cc4ccc(Cl)cc4)C3=O)o2)cc1,-26.5%,10.8%,?,50.1µM*,?
CN(C)c1ccc(C(CNC(=O)c2ccccc2Br)c2c[nH]c3ccccc23)cc1 (stereo not given),-21.4%,24.5%,14.1µM*,10µM*,?
O=C(N/C(=C\c1ccco1)C(=O)N1CCCC1CO)c1ccccc1 (stereo not given),-20.3%,11.9%,-5.9%,15.8µM*,.
Cc1ccc(CN(Cc2ccco2)C(=O)c2ccc(OCC(C)C)cc2)cc1,28.1%,59.4%,1.5%,17.3%[59 µM],.
Cc1ccc(C)c(/C=N/n2cc(-c3ccccc3)[nH]c2=S)c1,?,0.1%,-38.2%,3.98µM*,-14.9%
COc1ccc(C(=O)c2sc(Nc3ccccc3)nc2N)cc1,-19.6%,31.4%,-9.6%,-14.9%,-11.9%
CC(C)N1C(=O)C(Cc2nc3ccccc3c(=O)n2-c2ccccc2)c2ccccc21 (stereo not given),-23.3%,1.8%,?,.,-3.2%
Cc1cc(=O)n(CCO)c(O)c1C#N,?,1.5%,?,?,.
Cc1oc(-c2ccc(C(=O)Nc3cc(F)ccc3F)cc2)nc1COc1ccccc1,8.6%,38.1%,-2.5%,6.5%[59 µM],.
O=C(NCCO)Nc1ccc2nc(-c3ccco3)c(-c3ccco3)nc2c1,.,.,3.16µM*,.,0.708µM*
CCCc1cc(=O)[nH]c(SCC(=O)N2CCN(S(=O)(=O)c3ccc(Cl)cc3)CC2)n1,-3.2%,30.6%,11.8%,-0.2%[59 µM],5.6%
CCOC(=O)c1sc(N)nc1C(C)(C)C,-6.2%[11.4 µM],0.2%,9.3%,15.8µM*,-0.6%
CCOc1ccc(N2C(=O)CC(Sc3ccccc3C(=O)O)C2=O)c([N+](=O)[O-])c1 (stereo not given),?,1.8%,63.1µM*,1.41µM*,-1.8%
CSc1ccc2c(c1)N(CC[C@H]1CCCCN1C)c1ccccc1S2,.,.,.,11.2µM*,.
CCc1ccc(NC(=O)CSc2nc3n[nH]c(C)c3c(=N)n2-c2ccc(C)cc2)cc1,-3.5%,61.0%,?,3.2%[59 µM],.
Cc1ccc(Nc2nc(-c3c(C)nc4ccccn34)cs2)cc1,?,4.7%,-38.1%,?,-0.1%
Cc1ccnc(SCC(=O)c2ccc([N+](=O)[O-])cc2)n1,-28.8%,10.0%,?,12.6µM*,-1.2%
Cc1cccc(-c2nc(C)c(CCNC(=O)C(=O)Nc3ccc(C)c(C)c3)s2)c1,-2.9%,13.5%[57 µM],2.0%,21.6%[59 µM],.
CC1Sc2ccc(C(=O)O)cc2NC1=O (stereo not given),-8.7%[57.1 µM],27.3%,-7.5%,-42.0%,.
O=C(CN1CCCN(Cc2ccccc2Cl)S1(=O)=O)NCc1ccccc1,4.1%,35.0%,-30.7%,?,.
SMILES,JMJD2A Tudor,HP1b binding inh,BAZ2B block,G9a inh,L3MBTL1 block
NC(=O)c1ccccc1NC(=O)Cn1nc(Cc2cccnc2)c2ccccc2c1=O,-32.5%,9.2%,-19.0%,?,.
COc1cccc(N2CCN(C(=O)CN3C(=O)COc4ccc(S(=O)(=O)N5CCC(C)CC5)cc43)CC2)c1,-12.9%,38.8%,-19.4%,-6.2%[59 µM],.
COc1ccc(OCCn2nnc3sc4c(c3c2=O)CCCC4)cc1,79.4µM*,3.0%,50.1µM*,-2.7%[59 µM],.
CN(C)c1ccc(C(CNC(=O)c2ccc(-c3ccccc3)cc2)N2CCOCC2)cc1 (stereo not given),.,.,35.5µM*,14.1µM*,-9.5%
CCC(C(=O)NCc1ccco1)n1nc(-c2ccc(OC)cc2)ccc1=O (stereo not given),?,-31.5%,50.1µM*,?,-26.6%
N#Cc1ccc(N2C(=O)[C@@H]3C(C(=O)c4ccc5ccccc5n4)=NN[C@@H]3C2=O)cc1,-17.1%,54.1%,?,?,5.4%
C=CCn1cc(/C=N/Nc2nc3ccccc3[nH]2)c2ccccc21,39.8µM*,?,39.8µM*,50.1µM*,-20.8%
CCn1c(CC(C)C)n[nH]c1=S,?,33.4%,10.4%,.,1.6%
COc1ccc(OC)c(NC(=O)C(CC(=O)O)NCc2ccco2)c1 (stereo not given),44.7µM*,-12.4%,-31.2%,?,-6.0%
Cc1nc(NC(=O)c2cccc(Cl)c2)sc1C(=O)N1CCCCC1,-4.1%,36.0%,-3.4%,50.7%,31.6%
CNc1ccccc(-c2ccc3ccccc3n2)c1=O,-15.7%,47.4%,-1.5%,89.1µM*,-2.4%
CCN1CCN(S(=O)(=O)c2ccc(Cl)c(C(=O)Nc3ccccc3N3CCCCC3)c2)CC1,?,51.4%,-32.6%,39.8µM*,-14.6%
Cc1cccc(NC(=O)c2cnn(-c3ccccc3)c2-n2cccc2)c1C,-14.1%,-5.4%,-6.5%,-15.2%[59 µM],.
COc1ccc(C(=O)CCN2CCCC(C)C2)cc1 (stereo not given),-4.7%,29.1%,-3.3%,25.1µM*,.
CC(Nc1ccc2c(c1)OCCO2)C(=O)N1c2ccccc2CC1C (stereo not given),?,-12.6%,39.8µM*,?,.
CCCCN(CC)C(=O)c1ccc2c(c1)NC(=O)c1ccccc1S2,-16.0%,27.4%,-9.6%,-29.8%[59 µM],.
CCCc1cc(=O)[nH]c(SCC(=O)NC)n1,-7.8%,28.9%,-4.5%[57.1 µM],11.2%,3.9%
COc1cccc(CN2CCN(Cc3ccc4c(NC(C)=O)cccc4n3)CC2CCO)c1 (stereo not given),22.4µM*,31.0%,-12.0%,50.1µM*,1.1%
Cc1cccc(C(=O)NC2CCN(C(=O)NCc3ccccc3)CC2)c1,?,-37.7%,-38.5%,11.2µM*,.
O=C(CCCN=C1NS(=O)(=O)c2ccccc21)OCc1ccccc1,-2.1%,24.9%,2.2%,44.7µM*,-1.5%
O=C(O)Cc1nnc(-c2cc3ccccc3[nH]2)s1,-33.6%,.,.,.,.
